15 molecules from PubChem BioAssay (NCATS) can be followed below.

Experiment [1] is described as follows: qHTS drug screen for cell cycle checkpoint inhibitors in PARPi-resistant BRCA-mutant ovarian cancer cell lines. (AID 1963452). Further: potency means the concentration at half of the fitted maximal effect. The conditions noted are these: PEO1/OlaR viability, CellTiter-Glo luminescence, 96 h; for Z-AUC: stronger effect = lower value. In short, it runs like this:
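PEO1, PEO4 and PEO1/OlaR ovarian cancer cells, 600 per well, exposed 96 h at 37C to a dilution series. Viability read by CellTiter-Glo luminescence, normalized to DMSO and empty wells; activity summarized as Z-AUC.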

Experiment [2] is described as follows: Primary redox qHTS assay for identification of artifact compounds. (AID 1845223; active means well fitted curve in the direction sought with a large enough effect; an effect the other way counts as inactive or inconclusive;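 further: 0% = DMSO and 100% = reference compound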). The method, boiled down:
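Redox-cycling detection via DTT (250 uM final) oxidation coupled to Amplex Red (25 uM)/HRP (250 mU/mL) in HBSS. 15 min preincubation plus 30 min after DTT, room temperature. Ex/Em 525/598 nm; 4-parameter Hill fit against DMSO and 10 uM DA3003.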

The next experiment has as its system 7G8. The experiment in a line: qHTS profiling for inhibitors of Plasmodium falciparum proliferation (AID 504749; active means well fitted curve in the direction sought with a large enough effect; an effect the other way counts as inactive or inconclusive; further: potency means the concentration at half of the fitted maximal effect; nearly all actives have a fitted effect of over 60% in size). The conditions noted are these: P. falciparum in erythrocytes, SYBR Green DNA, 72 h; series mostly up to 28.7 µM. In short, it runs like this: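 Each compound contacts P. falciparum-infected red blood cells for 72 h at 37 C; lysis buffer (Tris, EDTA, saponin, Triton X, SYBR Green I) is added and fluorescence measured next morning; values normalized to controls.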
For orientation: Quantitative high-throughput screening tests each substance at several concentrations.

The target of experiment [3] is Cytochrome P450 3A4 (Homo sapiens) (UniProt P08684). The experiment in a line: qHTS for inhibitors of CYP3A4 against the NCATS DSHEA and TCM libraries (AID 1919971; active means well fitted curve in the direction sought with a large enough effect; an effect the other way counts as inactive or inconclusive;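 further: on the % scale 0 is the no-effect control and ±100 the full control effect; inhibition lowers luminescence from luciferin made by CYP3A4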). In short, it runs like this: (§1)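 Concentration-response screening with isoform-matched pro-luciferin substrates. The CYP reaction was initiated by NADPH regenerating solution and ran 30-45 min in darkness at room temperature.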
Cytochrome P450 3A4 (Homo sapiens), sequence (P08684 whole entry, looked up, canonical isoform): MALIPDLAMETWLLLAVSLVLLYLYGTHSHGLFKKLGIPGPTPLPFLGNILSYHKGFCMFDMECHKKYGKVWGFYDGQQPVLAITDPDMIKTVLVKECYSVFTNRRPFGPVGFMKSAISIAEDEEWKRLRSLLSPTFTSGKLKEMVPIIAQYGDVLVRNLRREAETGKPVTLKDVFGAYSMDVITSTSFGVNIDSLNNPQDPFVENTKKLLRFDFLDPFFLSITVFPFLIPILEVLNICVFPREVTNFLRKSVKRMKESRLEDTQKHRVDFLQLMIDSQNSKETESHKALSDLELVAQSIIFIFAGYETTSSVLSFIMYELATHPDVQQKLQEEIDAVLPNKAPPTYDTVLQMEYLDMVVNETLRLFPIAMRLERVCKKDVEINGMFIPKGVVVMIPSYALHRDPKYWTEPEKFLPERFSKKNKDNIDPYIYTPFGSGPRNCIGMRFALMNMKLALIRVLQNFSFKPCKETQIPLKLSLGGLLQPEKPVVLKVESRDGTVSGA

For experiment [4], the target named is Cytochrome P450 2D6 (Homo sapiens) (UniProt P10635). The experiment in a line: qHTS for inhibitors of CYP2D6 against the NCATS DSHEA and TCM libraries (AID 1919972; active means well fitted curve in the direction sought with a large enough effect; an effect the other way counts as inactive or inconclusive; further: on the % scale 0 is the no-effect control and ±100 the full control effect). In short, it runs like this:
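CYP2D6 enzyme with pro-luciferin substrate in manufacturer buffer (typically 100 mM KPO4), preincubated 15 min RT with substances (most at 19.5 nM upward); NADPH regeneration system (1x) started 30–45 min RT reaction; P450-Glo luminescence read after 30 min; quinidine as intraplate control.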

Experiment [5] addresses Cytochrome P450 2C9 (Homo sapiens) (UniProt P11712). The experiment in a line: qHTS for inhibitors of CYP2C9 against the NCATS DSHEA and TCM libraries (AID 1919973; active means well fitted curve in the direction sought with a large enough effect; an effect the other way counts as inactive or inconclusive;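 further: luminogenic pro-luciferin CYP2C9 substrate turned into luciferin with NADPH regeneration; on the % scale 0 is the no-effect control and ±100 the full control effect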). In short, it runs like this:
as §1

In experiment [6] the target is Cytochrome P450 2C19 (Homo sapiens) (UniProt P33261). The experiment in a line: qHTS for inhibitors of CYP2C19 against the NCATS DSHEA and TCM libraries (AID 1919974; active means well fitted curve in the direction sought with a large enough effect; an effect the other way counts as inactive or inconclusive;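 further: luminescence from luciferin released by CYP2C19 oxidation of a pro-luciferin substrate; on the % scale 0 is the no-effect control and ±100 the full control effect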). In short, it runs like this:
as §1

The nature of experiment [7]: KB-3-1 P-gp reporter qHTS against the NCATS DSHEA and TCM libraries (AID 1919975; active means well fitted curve in the direction sought with a large enough effect; an effect the other way counts as inactive or inconclusive; further: 0% is about no effect). The method, boiled down: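 72 h exposure of KB-3-1 cells (DMEM, 10% FBS) to DSHEA/TCM samples, concentration-response; cell viability measured as CellTiter-Glo luminescence after 30 min at room temperature.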
The target of experiment [8] is Cytochrome P450 1A2 (Homo sapiens) (UniProt P05177). The experiment in a line: qHTS for inhibitors of CYPIA2 against the NCATS DSHEA and TCM libraries (AID 1919976; active means well fitted curve in the direction sought with a large enough effect; an effect the other way counts as inactive or inconclusive;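 further: light from luciferin formed by CYP1A2 from a pro-luciferin substrate; on the % scale 0 is the no-effect control and ±100 the full control effect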). In short, it runs like this:
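Enzyme and pro-luciferin substrate, or substrate alone as no-enzyme background, are pre-incubated with test samples for 15 min at room temperature. NADPH regeneration system (1x final) initiates a 30-45 min dark reaction; luciferase detection reagent follows before luminescence reading.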

Experiment [9] is described as follows: qHTS Counterscreen for compound interference against the NCATS DSHEA and TCM libraries (AID 1919978; active means well fitted curve in the direction sought with a large enough effect; an effect the other way counts as inactive or inconclusive; further: % of control where 0% means no effect). The conditions noted are these: firefly luciferase detection reagent interference, luminescence. The method, boiled down: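 Read-out is luminescence after 30 min at RT with luciferin detection reagent. Before that, compounds (19.5 nM to 39.8 uM final) sat 15 min at RT with 1 uM D-luciferin or 100 mM potassium phosphate buffer. PTC124 served as intraplate control.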

A short description of experiment [10]: Dual reporter qHTS for agonist of Pregnane X Receptor (hPXR) against the NCATS DSHEA and TCM libraries: Fluorescence readout (AID 1920058; active means well fitted curve in the direction sought with a large enough effect; an effect the other way counts as inactive or inconclusive; further: 0% is about no effect). The method, boiled down:
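Cells were plated at 2000 per well and allowed to attach for 5 h. Test substances were pinned in and incubated roughly 24 h. CellTiter-Fluor was then added and fluorescence measured after 1 h.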

For experiment [11], the target named is Nuclear receptor subfamily 1 group I member 2 (Homo sapiens) (UniProt O75469). The experiment in a line: Dual reporter qHTS for agonist of Pregnane X Receptor (hPXR) against the NCATS DSHEA and TCM libraries: Luminescence readout (AID 1920059; active means well fitted curve in the direction sought with a large enough effect; an effect the other way counts as inactive or inconclusive; further: 0% is about no effect). In short, it runs like this: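 hPXR-Luc HepG2 cells, 2000/well in 5% charcoal-stripped FBS medium, attached 5 h, then exposed 24 h at 37C to compounds. Viability by CellTiter-Fluor, then luciferase luminescence with ONE-Glo.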
Nuclear receptor subfamily 1 group I member 2 (Homo sapiens), sequence (O75469 whole entry, looked up): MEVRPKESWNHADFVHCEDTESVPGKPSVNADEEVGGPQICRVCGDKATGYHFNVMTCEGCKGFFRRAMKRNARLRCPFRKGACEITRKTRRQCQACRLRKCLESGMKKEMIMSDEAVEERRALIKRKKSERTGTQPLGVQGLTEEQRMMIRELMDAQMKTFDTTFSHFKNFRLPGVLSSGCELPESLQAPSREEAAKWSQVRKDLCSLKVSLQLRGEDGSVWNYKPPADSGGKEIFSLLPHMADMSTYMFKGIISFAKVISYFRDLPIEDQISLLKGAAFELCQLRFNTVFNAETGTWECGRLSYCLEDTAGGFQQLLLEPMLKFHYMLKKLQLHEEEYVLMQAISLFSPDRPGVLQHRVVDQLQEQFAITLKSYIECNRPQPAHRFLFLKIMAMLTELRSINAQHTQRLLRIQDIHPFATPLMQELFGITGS

Experiment [12] is described as follows: Dual reporter qHTS for antagonist of Pregnane X Receptor (hPXR) against the NCATS DSHEA and TCM libraries: Fluorescence Readout (AID 1920061; active means well fitted curve in the direction sought with a large enough effect; an effect the other way counts as inactive or inconclusive; further: 0% is about no effect). The method, boiled down:
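HepG2 hPXR-Luc, 2000 cells/well, charcoal-stripped FBS medium; 5 h attach; RIF 2 uM final; 24 h 37C/5% CO2; CellTiter-Fluor 1 h, fluor 405/540; ONE-Glo 30 min RT, lum.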

Where [13] appears, read: measured here: PEO1 parental Z-AUC.

Molecules are shown by their SMILES. Where “and” joins values, the source holds several entries; their conditions need not be identical. Equal entries are not always repeated. Records with an inconclusive call do not appear. Calls of active or inactive are those of the source. Unless noted, the call rests on the fitted dose curve.

Cytochrome P450 2C19 (Homo sapiens), sequence (P33261 whole entry, looked up): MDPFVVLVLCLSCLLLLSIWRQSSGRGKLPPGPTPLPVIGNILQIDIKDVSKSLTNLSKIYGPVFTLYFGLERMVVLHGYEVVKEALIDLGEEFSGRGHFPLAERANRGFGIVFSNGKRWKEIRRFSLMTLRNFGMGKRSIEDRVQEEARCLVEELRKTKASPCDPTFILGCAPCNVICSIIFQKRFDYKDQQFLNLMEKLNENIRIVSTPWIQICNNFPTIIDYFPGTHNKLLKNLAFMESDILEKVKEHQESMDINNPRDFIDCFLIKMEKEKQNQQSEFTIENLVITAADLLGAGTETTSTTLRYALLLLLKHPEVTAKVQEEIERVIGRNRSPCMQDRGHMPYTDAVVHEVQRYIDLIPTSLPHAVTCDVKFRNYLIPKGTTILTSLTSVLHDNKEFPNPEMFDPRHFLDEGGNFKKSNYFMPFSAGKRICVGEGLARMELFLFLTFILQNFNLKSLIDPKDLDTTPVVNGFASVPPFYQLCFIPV
Cytochrome P450 1A2 (Homo sapiens), sequence (P05177 whole entry, looked up): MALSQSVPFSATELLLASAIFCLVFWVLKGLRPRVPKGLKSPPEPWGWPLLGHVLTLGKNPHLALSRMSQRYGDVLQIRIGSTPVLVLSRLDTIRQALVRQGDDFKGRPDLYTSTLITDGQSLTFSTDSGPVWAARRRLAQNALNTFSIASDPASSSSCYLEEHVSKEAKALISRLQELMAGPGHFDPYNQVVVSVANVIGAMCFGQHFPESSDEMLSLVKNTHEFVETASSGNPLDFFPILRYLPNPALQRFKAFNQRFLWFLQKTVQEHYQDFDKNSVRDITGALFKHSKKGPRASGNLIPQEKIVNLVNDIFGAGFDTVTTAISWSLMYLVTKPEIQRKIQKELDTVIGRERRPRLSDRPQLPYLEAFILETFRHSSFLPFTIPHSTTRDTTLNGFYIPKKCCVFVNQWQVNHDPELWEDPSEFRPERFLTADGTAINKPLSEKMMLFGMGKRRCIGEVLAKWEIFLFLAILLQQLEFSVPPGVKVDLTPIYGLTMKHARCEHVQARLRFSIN
Cytochrome P450 2C9 (Homo sapiens), sequence (P11712 whole entry, looked up): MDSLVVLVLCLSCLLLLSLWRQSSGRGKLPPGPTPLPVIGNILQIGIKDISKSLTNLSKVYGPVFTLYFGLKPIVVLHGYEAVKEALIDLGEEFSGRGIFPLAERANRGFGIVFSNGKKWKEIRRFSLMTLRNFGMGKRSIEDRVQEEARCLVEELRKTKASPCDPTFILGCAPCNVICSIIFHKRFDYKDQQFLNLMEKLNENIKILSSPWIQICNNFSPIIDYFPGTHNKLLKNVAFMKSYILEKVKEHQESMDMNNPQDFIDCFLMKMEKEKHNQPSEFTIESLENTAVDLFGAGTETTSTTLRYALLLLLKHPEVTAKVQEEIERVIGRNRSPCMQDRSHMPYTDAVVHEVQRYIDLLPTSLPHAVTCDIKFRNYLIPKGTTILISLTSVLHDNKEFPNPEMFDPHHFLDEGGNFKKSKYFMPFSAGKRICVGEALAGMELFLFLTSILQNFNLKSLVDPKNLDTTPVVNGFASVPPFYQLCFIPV
Cytochrome P450 2D6 (Homo sapiens), sequence (P10635 whole entry, looked up): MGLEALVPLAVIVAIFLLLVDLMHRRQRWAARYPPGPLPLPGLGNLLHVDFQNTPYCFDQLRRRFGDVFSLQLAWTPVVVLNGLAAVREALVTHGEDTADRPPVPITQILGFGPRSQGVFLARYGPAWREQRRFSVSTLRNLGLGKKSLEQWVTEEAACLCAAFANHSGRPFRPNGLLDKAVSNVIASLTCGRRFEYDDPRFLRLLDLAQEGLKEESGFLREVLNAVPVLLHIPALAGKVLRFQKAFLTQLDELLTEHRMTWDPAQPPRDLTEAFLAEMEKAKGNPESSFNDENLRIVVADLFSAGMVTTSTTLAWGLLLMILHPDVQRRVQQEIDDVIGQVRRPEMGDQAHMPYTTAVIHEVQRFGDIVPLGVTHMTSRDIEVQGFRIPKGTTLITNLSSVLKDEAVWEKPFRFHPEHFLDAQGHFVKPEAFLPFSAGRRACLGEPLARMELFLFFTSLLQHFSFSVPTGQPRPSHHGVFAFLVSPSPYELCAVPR

As to `NC(=O)c1cnc(N[C@@H]2CCCC[C@@H]2N)nc1Nc1cccc(-n2nccn2)c1`, the Z-AUC was 0.565 (inactive) in experiment [1], -0.0999 in [1] (setting [13]) and 0.242 in experiment [1] (measured here: PEO4 Z-AUC).
Taken in the same sequence, the figures for `CS(=O)(=O)c1ccc(Oc2cc(F)cc(C#N)c2)c2c1[C@H](O)C(F)(F)C2` were 1.42 (inactive), 1.01 and 0.7.
Consider `CCNC(=O)C#Cc1ccc2c(C(=Nc3ccc(CN(C)C)cc3)c3ccccc3)c(O)[nH]c2c1`, for which the Potency in experiment [1] is 535 nM (active). Further, the values for the Z-AUC in [1] (setting [13]) and in [1] (measured here: PEO4 Z-AUC) were -2.66 and -2.58, respectively.
On to `CN1CC[C@@H](c2c(O)cc(O)c3c(=O)cc(-c4ccc(C(F)(F)F)cc4Cl)oc23)[C@@H]1CO`, for which the Z-AUC in experiment [1] was -0.123 (inactive); in experiment [1] (setting [13]), 0.298; in [1] (measured here: PEO4 Z-AUC) it was 0.604.
For the molecule `O=C(Cc1cccc(OC(F)(F)F)c1)Nc1ccc(CCCCc2nnc(NC(=O)Cc3ccccn3)s2)nn1`, the Z-AUC was -1.13 (inactive) in experiment [1], -1.01 in experiment [1] (setting [13]) and -1.03 in [1] (measured here: PEO4 Z-AUC).
Regarding `COC1C(OC(=O)/C=C/C=C/C=C/C=C/C(=O)O)CCC2(CO2)C1C1(C)OC1CC=C(C)C` (stereo unspecified), in [2], the Potency entry is “inactive”. Also, the Potency in the experiment with 7G8 was 5.6 nM (active).
Take `Cc1[nH]c(/C=C2\C(=O)Nc3ccc(S(=O)(=O)N(C)c4cccc(Cl)c4)cc32)c(C)c1C(=O)N1CCN(C)CC1`: the Z-AUC in experiment [1] is 1.27 (inactive); in experiment [1] (setting [13]) it was 1.2; in [1] (measured here: PEO4 Z-AUC), 1.26.
Taken in the same sequence, the figures for `NCCOc1cc(C(=O)Nc2cc(OCCN)c3ccccc3n2)nc(C(=O)Nc2cc(OCCN)c3ccccc3n2)c1` were -0.0869 (inactive), -0.747 and -0.493.
As for `CC[C@@H](C)Nc1cc(C(=O)NC2CC3CCC(C2)N3c2ccc(C(=O)C3CC3)cn2)c(C)cc1C(N)=O` (stereo partly specified), the Z-AUC in [1] was -1.08 (inactive); in experiment [1] (setting [13]), -1.13; in experiment [1] (measured here: PEO4 Z-AUC), -0.342.
Taken in the same sequence, the figures for `COc1cc(S(C)(=O)=O)ccc1Nc1nc2ccc(-c3ccc(NC(=O)[C@H](C)c4ccc(F)cc4)cc3)cn2n1` were 0.76 (inactive), 0.0908 and 0.043.
As for `O=C(O)CC(O)(CC(=O)O)C(=O)O`, the result in experiment [3], in experiment [4], in [7], in experiment [10], in experiment [11] and in experiment [12] was inactive. The Potency result in experiment [5], in [6] and in experiment [8] was “inactive” throughout. The max response in experiment [9] is -0.506% (inactive).
Take `COCC(=O)NC/C=C/c1ccc2ncnc(Nc3ccc(Oc4ccc(C)nc4)c(C)c3)c2c1`: the Z-AUC in experiment [1] is -0.178 (inactive); in experiment [1] (setting [13]), -0.29; in experiment [1] (measured here: PEO4 Z-AUC), -0.0701.
Taken in the same sequence, the figures for `CCOC(=O)[C@@]1(CCCCCCOc2ccc(Cl)cc2)CO1` were 1.19 (inactive), 1.19 and 1.21.
Taken in the same sequence, the figures for `CN1CCN(C2CCN(C(=O)Nc3cc(Oc4ccc(NC(=O)C5(C(=O)Nc6ccc(F)cc6)CC5)c(F)c4)ccn3)CC2)CC1` were 0.53 (inactive), 0.13 and -0.114.
For the molecule `Cc1c[nH]c2ncnc(N3CCC(CN)(C(=O)Nc4cccc(OC(=O)N(C)C)c4)CC3)c12`, the Z-AUC in experiment [1] is -0.731 (inactive) and 0.531 (inactive); in experiment [1] (setting [13]), -0.27 and -0.244; in experiment [1] (measured here: PEO4 Z-AUC), -0.694 and 1.07.
